These results are taken from PubChem BioAssay (EPA / NIEHS).

Records with an inconclusive call do not appear. Activity calls are given as the source filed them. How the source made its calls, unless noted: active means hit-call score of the fitted dose curve at least 0.9, where 1 is the maximum; inactive means score below 0.9.

Assay [1] in a line: BSK_LPS_PGE2: BioMAP Diversity Plus: LPS Assay for Prostaglandin E2 (PGE2) Biomarker Activity (AID 2283082). Particulars: primary human HUVEC with PBMC; actives raise or lower the signal. In short, it runs like this: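 PGE2 release measured by ELISA in an LPS-activated co-culture of human umbilical vein endothelial cells and peripheral blood mononuclear cells, read at 24 h post-dosing. DMSO served as baseline for bidirectional curve fitting.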

Read-out in assay [2]: Macrophage colony-stimulating factor (MCSF), CSF1 (gene 1435)
Description: BSK_LPS_MCSF: BioMAP Diversity Plus: LPS Assay for Macrophage colony-stimulating factor (MCSF) Biomarker Activity (AID 2283083). Conditions: primary human HUVEC with PBMC; actives raise or lower the signal. The essentials:
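Human umbilical vein endothelial cells co-cultured with peripheral blood mononuclear cells were exposed to compound for 24 h. M-CSF levels were measured by ELISA, and bidirectional curve fitting used DMSO as the negative control and baseline.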

Read-out in assay [3]: Tissue Factor, F3 (gene 2152)
The assay can be described thus: BSK_LPS_TissueFactor: BioMAP Diversity Plus: LPS Assay for Tissue Factor Biomarker Activity (AID 2283084). Conditions: primary human HUVEC with PBMC; actives raise or lower the signal. The essentials: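 Human umbilical vein endothelial cells co-cultured with peripheral blood mononuclear cells were dosed and stimulated with LPS. Cell-surface CD142 was quantified by ELISA at 24 h. Activity was fitted bidirectionally against DMSO baseline.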

Read-out in assay [4]: Tumor necrosis factor (Homo sapiens) (UniProt P01375)
Description: BSK_LPS_TNFa: BioMAP Diversity Plus: LPS Assay for Tumour Necrosis Factor alpha (TNFa) Biomarker Activity (AID 2283085). Conditions: primary human HUVEC with PBMC; actives raise or lower the signal. In short, it runs like this:
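TNFa was quantified by ELISA in LPS-activated co-cultures of human endothelial cells and PBMC, 24 h post-dosing. Both increases and decreases versus DMSO were fitted.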

Read-out in assay [5]: Vascular cell adhesion molecule 1 (VCAM1), VCAM1 (gene 7412)
Description: BSK_LPS_VCAM1: BioMAP Diversity Plus: LPS Assay for Vascular cell adhesion molecule 1 (VCAM1) Biomarker Activity (AID 2283086). Particulars: primary human HUVEC with PBMC; actives raise or lower the signal. In short, it runs like this:
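VCAM-1 quantified by ELISA in an LPS-activated co-culture of human endothelial cells and peripheral blood mononuclear cells, read 24 h post-treatment. Fitted in both directions versus DMSO; parallel SRB staining flags overt cytotoxicity.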

Read-out in another assay: CD38, CD38 (gene 952)
Description: BSK_SAg_CD38: BioMAP Diversity Plus: SAg Assay for CD38 Biomarker Activity (AID 2283087). Particulars: primary human HUVEC with PBMC; actives raise or lower the signal. In short, it runs like this:
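CD38 quantified by ELISA (fluorescence) in a superantigen-activated endothelial cell–PBMC co-culture at 24 h post-dose. Activity fitted in both directions relative to DMSO; parallel SRB and Alamar Blue cytotoxicity read-outs.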

Read-out in the next assay: CD40, CD40 (gene 958)
The assay can be described thus: BSK_SAg_CD40: BioMAP Diversity Plus: SAg Assay for CD40 Biomarker Activity (AID 2283088). Particulars: primary human HUVEC with PBMC; actives raise or lower the signal. In short, it runs like this:
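Human umbilical vein endothelial cells co-cultured with PBMC; CD40 levels measured by ELISA with fluorescence read-out 24 h after chemical dosing. Gain or loss of signal fitted bidirectionally against DMSO baseline.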

Read-out in a further assay: CD69, CD69 (gene 969)
The assay can be described thus: BSK_SAg_CD69: BioMAP Diversity Plus: SAg Assay for CD69 Biomarker Activity (AID 2283089).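 On AC50: cell surface CD69 protein quantified by ELISA with fluorescence detection.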 Particulars: primary human HUVEC with PBMC; actives raise or lower the signal. In short, it runs like this:
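ELISA, fluorescence read-out: CD69 on human umbilical vein endothelial cell + PBMC co-culture, 24 h post-dosing. Gain or loss of signal fitted bidirectionally against DMSO baseline.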

Read-out in assay [6]: Monocyte Chemoattractant Protein-1 (MCP1), CCL2 (gene 6347)
The assay can be described thus: BSK_SAg_MCP1: BioMAP Diversity Plus: SAg Assay for Monocyte Chemoattractant Protein-1 (MCP1) Biomarker Activity (AID 2283090). Conditions: primary human HUVEC with PBMC; actives raise or lower the signal. In short, it runs like this: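 Values derive from bidirectional fitting of ELISA-measured MCP1 against DMSO controls. Readings were taken 24 h after dosing human vascular endothelial cells co-cultured with peripheral blood mononuclear cells under superantigen stimulation.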

Read-out in assay [7]: E-selectin (Homo sapiens) (UniProt P16581)
The assay can be described thus: BSK_SAg_Eselectin: BioMAP Diversity Plus: SAg Assay for Eselectin Biomarker Activity (AID 2283091). Particulars: primary human HUVEC with PBMC; actives raise or lower the signal. The essentials:
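HUVEC co-cultured with PBMC, compound dosed then read at 24 h; E-selectin measured by ELISA. Activity fitted bidirectionally against DMSO as negative control and baseline.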

Read-out in assay [8]: Monokine induced gamma interferon (MIG), CXCL9 (gene 4283)
The assay can be described thus: BSK_SAg_MIG: BioMAP Diversity Plus: SAg Assay for Monokine induced gamma interferon (MIG) Biomarker Activity (AID 2283092). Conditions: primary human HUVEC with PBMC; actives raise or lower the signal. In short, it runs like this:
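ELISA readout of MIG/CXCL9; primary human umbilical vein endothelial cells co-cultured with peripheral blood mononuclear cells; 24 h post-dose; gain/loss fit vs DMSO baseline.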

Assay [9] can be described thus: BSK_SAg_PBMCCytotoxicity: PBMC Cytotoxicity Assessment in the BioMAP Diversity Plus: SAg Assay (AID 2283093).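 Further: PBMC viability measured as Alamar Blue reduction fluorescence at 546/580 nm; fitted both ways against DMSO so a hit may be loss or gain of signal.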 Particulars: primary human HUVEC with PBMC. In short, it runs like this:
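Alamar Blue reduction (6 h, 546/580 nm) reports PBMC cytotoxicity after 90 h superantigen activation (SEB, TSST-1; 20 ng/mL final each) with 1 h compound pre-treatment. Gain or loss of signal fitted versus DMSO.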

Read-out in assay [10]: Interleukin-8 (IL8), CXCL8 (gene 3576)
Description: BSK_SAg_IL8: BioMAP Diversity Plus: SAg Assay for Interleukin-8 (IL8) Biomarker Activity (AID 2283094). Particulars: primary human HUVEC with PBMC; actives raise or lower the signal. The essentials:
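ELISA readout of IL-8 from a superantigen-activated endothelial/PBMC primary human co-culture, taken 24 h post-dosing and fitted in both directions against DMSO; parallel SRB total-protein staining flags overt cytotoxicity.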

Assay [11] is described as follows: BSK_SAg_Proliferation: Cell Proliferation Assessment in the BioMAP Diversity Plus: SAg Assay (AID 2283095).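 Further: relative cell number as total protein by SRB absorbance in sub-confluent culture.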 Particulars: primary human HUVEC with PBMC. In short, it runs like this: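 Relative cell number in the endothelial cell/PBMC co-culture was quantified at 96 h by SRB staining (0.1% SRB, 10% TCA fixation, read at 560 nm). Curves were fitted in both directions relative to DMSO baseline.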

Assay [12] in a line: BSK_SAg_SRB: Viability Assessment in the BioMAP Diversity Plus: SAg Assay (AID 2283096).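 Further: cells read one day after compound addition; hits may be either gain or loss of signal compared with DMSO.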 Conditions: primary human HUVEC with PBMC. The essentials:
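This overt-cytotoxicity endpoint quantifies protein in human endothelial/PBMC co-cultures at 24 h using SRB absorbance (560 nm) after trichloroacetic acid fixation. Values reflect signal change from the DMSO negative control, fitted bidirectionally.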

The target of assay [13] is human CYP1A1, CYP1A1 (gene 1543) (UniProt P04798). Description: NVS_ADME_hCYP1A1: NovaScreen (NVS) CYP450-related Enzyme Activity (ADME) Assay for human CYP1A1 (AID 2283100; active means hit-call score of the fitted dose curve at least 0.9, where 1 is the maximum). In short, it runs like this: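 Cell-free fluorescence assay of recombinant human CYP1A1 activity with a specific substrate, read 1 h after dosing. Compounds were screened in duplicate at 10 uM, then hits tested in concentration-response up to 20 uM; acetonitrile served as baseline.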
Chain of human CYP1A1, CYP1A1 (gene 1543) (P04798 whole entry, looked up): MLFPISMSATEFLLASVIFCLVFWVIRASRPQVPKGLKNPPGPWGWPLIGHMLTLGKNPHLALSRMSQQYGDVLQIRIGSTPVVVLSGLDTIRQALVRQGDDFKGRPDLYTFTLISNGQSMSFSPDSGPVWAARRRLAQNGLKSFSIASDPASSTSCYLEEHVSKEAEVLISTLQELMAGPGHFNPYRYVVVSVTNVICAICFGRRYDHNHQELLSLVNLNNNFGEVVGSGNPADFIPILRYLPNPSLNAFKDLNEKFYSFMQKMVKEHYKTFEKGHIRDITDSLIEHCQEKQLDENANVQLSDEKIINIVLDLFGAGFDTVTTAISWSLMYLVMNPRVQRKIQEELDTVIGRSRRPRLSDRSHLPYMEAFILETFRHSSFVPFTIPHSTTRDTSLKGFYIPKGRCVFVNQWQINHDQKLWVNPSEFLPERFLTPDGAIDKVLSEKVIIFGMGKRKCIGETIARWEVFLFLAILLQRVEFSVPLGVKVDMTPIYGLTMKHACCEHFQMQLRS

The target of assay [14] is human CYP1A2, CYP1A2 (gene 1544) (UniProt P05177). Description: NVS_ADME_hCYP1A2: NovaScreen (NVS) CYP450-related Enzyme Activity (ADME) Assay for human CYP1A2 (AID 2283102; active means hit-call score of the fitted dose curve at least 0.9, where 1 is the maximum;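 further: potency for inhibition since loss of fluorescence marks reduced CYP1A2 activity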). The essentials:
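Cell-free recombinant human CYP1A2 expressed in insect cells, with fluorogenic substrate; fluorescence intensity read 0.5 h after dosing. Loss of signal relative to acetonitrile baseline scored. Primary screen in duplicate at 10 uM; actives retested in concentration series.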

Chain of Tumor necrosis factor (Homo sapiens) (P01375 whole entry, looked up): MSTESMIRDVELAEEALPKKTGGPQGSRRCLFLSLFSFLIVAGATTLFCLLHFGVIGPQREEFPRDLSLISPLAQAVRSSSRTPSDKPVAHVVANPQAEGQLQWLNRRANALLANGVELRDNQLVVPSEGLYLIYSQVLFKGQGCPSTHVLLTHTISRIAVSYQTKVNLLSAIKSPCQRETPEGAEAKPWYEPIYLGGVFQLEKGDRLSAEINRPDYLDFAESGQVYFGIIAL
Chain of E-selectin (Homo sapiens) (P16581 whole entry, looked up): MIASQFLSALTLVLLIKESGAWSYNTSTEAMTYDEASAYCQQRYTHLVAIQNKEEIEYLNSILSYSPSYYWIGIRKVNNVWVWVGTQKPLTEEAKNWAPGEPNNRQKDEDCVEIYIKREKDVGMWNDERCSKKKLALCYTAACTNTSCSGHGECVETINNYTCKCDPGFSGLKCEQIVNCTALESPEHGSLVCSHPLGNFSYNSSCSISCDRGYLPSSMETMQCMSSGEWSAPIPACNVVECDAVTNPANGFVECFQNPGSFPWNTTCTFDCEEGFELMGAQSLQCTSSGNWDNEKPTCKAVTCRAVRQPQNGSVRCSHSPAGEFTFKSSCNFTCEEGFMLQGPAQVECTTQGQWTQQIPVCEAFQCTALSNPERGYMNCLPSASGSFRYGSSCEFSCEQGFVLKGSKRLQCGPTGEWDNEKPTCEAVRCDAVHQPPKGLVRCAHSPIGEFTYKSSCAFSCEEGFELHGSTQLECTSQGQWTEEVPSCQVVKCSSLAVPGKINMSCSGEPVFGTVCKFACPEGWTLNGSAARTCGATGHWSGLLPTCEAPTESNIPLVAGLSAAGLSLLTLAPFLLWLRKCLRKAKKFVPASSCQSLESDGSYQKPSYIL
Chain of human CYP1A2, CYP1A2 (gene 1544) (P05177 whole entry, looked up): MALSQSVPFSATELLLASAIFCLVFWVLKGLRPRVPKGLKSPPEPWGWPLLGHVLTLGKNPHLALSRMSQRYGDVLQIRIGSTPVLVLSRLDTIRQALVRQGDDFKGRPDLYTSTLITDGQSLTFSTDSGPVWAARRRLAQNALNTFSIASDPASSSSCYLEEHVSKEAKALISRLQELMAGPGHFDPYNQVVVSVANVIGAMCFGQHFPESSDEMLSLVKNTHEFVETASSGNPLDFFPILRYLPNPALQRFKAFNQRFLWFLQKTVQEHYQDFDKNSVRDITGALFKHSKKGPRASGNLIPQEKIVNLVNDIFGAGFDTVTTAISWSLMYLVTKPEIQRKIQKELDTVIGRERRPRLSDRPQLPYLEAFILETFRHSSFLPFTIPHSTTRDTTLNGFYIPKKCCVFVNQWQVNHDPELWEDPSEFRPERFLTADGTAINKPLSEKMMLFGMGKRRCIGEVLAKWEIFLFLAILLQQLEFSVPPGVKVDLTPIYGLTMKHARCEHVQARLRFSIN

What is called AC50 is the midpoint of the concentration-response curve, whichever way the signal moves. `Cc1c(-c2cccnc2)c2ccccc2n1CCCCC(=O)O`: the AC50 is 1.14 µM (active) in assay [1], 20 µM (active) in [11], 4.39 µM (active) in assay [13] and 13.9 µM (active) in assay [14]. In addition, the outcome in assay [2] is “inactive”; in [3], “inactive”; in assay [4] it was “inactive”; in [5], “inactive”; in the assay with CD38, CD38 (gene 952), “inactive”; in the assay with CD40, CD40 (gene 958), “inactive”. Also, the outcome in the assay with CD69, CD69 (gene 969) is “inactive”; in [6] it was “inactive”; in assay [7], “inactive”; in assay [8], “inactive”; in assay [9] it was “inactive”; in assay [10], “inactive”. Besides, the outcome in assay [12] was inactive.

Regarding `O=c1[nH]c2ccc(S(=O)CCN3CCC(Cc4ccc(F)cc4)CC3)cc2o1` (centres undefined), the outcome is “inactive” in [1]; “inactive” in assay [2]; “inactive” in assay [3]; “inactive” in assay [4]; “inactive” in assay [5]; “inactive” with CD38, CD38 (gene 952). Further, the outcome was “inactive” with CD40, CD40 (gene 958); “inactive” in the assay with CD69, CD69 (gene 969); “inactive” in assay [6]; “inactive” in [7]; “inactive” in [8]; “inactive” in assay [9]. The outcome in assay [10] and in assay [12] was inactive.

For the compound `O=C(NS(=O)(=O)/C=C/c1ccccc1)c1ccc(F)cc1Cl`, the outcome in [1] is “inactive”; in assay [2], “inactive”; in assay [3], “inactive”; in assay [4], “inactive”; in assay [5] it was “inactive”; in the assay with CD38, CD38 (gene 952), “inactive”. Further, the outcome is “inactive” with CD69, CD69 (gene 969); “inactive” in assay [6]; “inactive” in assay [7]; “inactive” in assay [8]; “inactive” in assay [9]; “inactive” in assay [10]. Further, the result in [12] was inactive. The concentration at half-maximal activity (AC50) in the assay with CD40, CD40 (gene 958) is 9.37 µM (active).

On to `CCNc1ccccc1`, for which the outcome in [1] was “inactive”; in assay [2] it was “inactive”; in assay [3], “inactive”; in [4], “inactive”; in assay [5], “inactive”; in the assay with CD38, CD38 (gene 952), “inactive”. Further, the outcome in the assay with CD40, CD40 (gene 958) is “inactive”; in the assay with CD69, CD69 (gene 969) it was “inactive”; in assay [6] it was “inactive”; in assay [7], “inactive”; in assay [8], “inactive”; in assay [9], “inactive”. The outcome in assay [10] and in [12] was inactive.

On to `Cc1ccc(O)cc1`, for which the AC50 in assay [1] was 4.37 µM (active). In addition, the outcome in [2] is “inactive”; in assay [3], “inactive”; in assay [4] it was “inactive”; in assay [5], “inactive”; with CD38, CD38 (gene 952), “inactive”; in the assay with CD40, CD40 (gene 958), “inactive”. Besides, the outcome in the assay with CD69, CD69 (gene 969) is “inactive”; in assay [6], “inactive”; in [7] it was “inactive”; in assay [8], “inactive”; in assay [9], “inactive”; in [10] it was “inactive”. Moreover, the outcome in assay [12] was inactive.

Regarding `O=C1OC(=O)C2C3C=CC(C3)C12` (centres undefined), the outcome in assay [1] was “inactive”; in [2], “inactive”; in assay [3], “inactive”; in assay [4] it was “inactive”; in assay [5], “inactive”; with CD38, CD38 (gene 952), “inactive”. Moreover, the outcome with CD40, CD40 (gene 958) is “inactive”; with CD69, CD69 (gene 969), “inactive”; in [6] it was “inactive”; in assay [7], “inactive”; in assay [8], “inactive”; in [9] it was “inactive”. Moreover, the result in assay [10], in assay [11] and in assay [12] was inactive.

As for `C1N2CN3CN1CN(C2)C3`, the outcome in [1] was “inactive”; in [2] it was “inactive”; in [3], “inactive”; in assay [4], “inactive”; in assay [5] it was “inactive”; with CD38, CD38 (gene 952) it was “inactive”. The outcome with CD40, CD40 (gene 958) was “inactive”; with CD69, CD69 (gene 969), “inactive”; in assay [6] it was “inactive”; in assay [7], “inactive”; in [8] it was “inactive”; in [9], “inactive”. For the same compound, the result in assay [10] and in [12] was inactive.

On to `COc1cccc(-c2ccc(/C=C\CN3CCCCCC3)cc2Cl)c1`, for which the result in [1], in [2], in [3], in [4] and in assay [6] was inactive. For the same compound, the half-maximal activity concentration (AC50) in assay [5] was 26 µM (active); in the assay with CD38, CD38 (gene 952) it was 29.1 µM (active); with CD40, CD40 (gene 958), 27.3 µM (active); in the assay with CD69, CD69 (gene 969) it was 30.4 µM (active); in assay [7] it was 29.8 µM (active); in assay [8] it was 25.8 µM (active). The AC50 is 25 µM (active) in assay [10] and 27.2 µM (active) in [12].

As for `CC(O)CN(CCN(CC(C)O)CC(C)O)CC(C)O` (centres undefined), the outcome in assay [1] was “inactive”; in assay [2], “inactive”; in assay [3], “inactive”; in assay [4], “inactive”; in [5], “inactive”; with CD38, CD38 (gene 952), “inactive”. In addition, the outcome in the assay with CD40, CD40 (gene 958) is “inactive”; in the assay with CD69, CD69 (gene 969), “inactive”; in [6], “inactive”; in assay [7], “inactive”; in assay [8], “inactive”; in assay [9], “inactive”. The result in assay [10] and in assay [12] was inactive.
